Results filed as inconclusive are left out. Where a call stands in place of a potency, no number is given. Activity calls are given as the source filed them. The call rests on the fitted dose curve; in most records, active means well fitted curve in the direction sought with a large enough effect; inconclusive means small, poorly fitted or top-dose-only effect, or another doubt; inactive means no such curve, though single readings can be large; an effect the other way counts as inactive or inconclusive.
Experiments:
[1] = target: Cytochrome P450 2C9 (Homo sapiens) (UniProt P11712); assay: qHTS Assay for Inhibitors and Substrates of Cytochrome P450 2C9 (AID 883); further: nearly all actives have a fitted effect of over 60% in size; further: potency means the concentration at half of the fitted maximal effect
Outline: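 Luminescent read-out of deoxyluciferin hydroxylation, normalized to 57uM sulphaphenazole (AC100). Reaction: 10nM enzyme, 100uM Luciferin-H (equal to KM), 25mM KPO4, 10 min compound preincubation, then 60 min with NADPH regeneration, both at 37C.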

[2] = target: Nuclear receptor subfamily 1 group I member 3 (Homo sapiens) (UniProt Q14994); assay: Primary qHTS for agonist of constitutive androstane receptor (CAR) against the NCATS DSHEA and TCM libraries (AID 1794839);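 further: HepG2 cells expressing human CAR with a CYP2B6 reporter plus PK11195 antagonist; luciferase reporter luminescence read with ONE-Glo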
Outline: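 Agonist mode in presence of hCAR antagonist PK11195 (0.75 µM final): test substances, 24 h, 37 °C, on HepG2-CYP2B6-hCAR cells. Same-well readouts: fluorescence viability, then ONE-Glo luminescence; CITCO as reference agonist.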

[3] = target: Cytochrome P450 3A4 (Homo sapiens) (UniProt P08684); assay: qHTS for inhibitors of CYP3A4 against the NCATS DSHEA and TCM libraries (AID 1919971);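 further: inhibition lowers luminescence from luciferin made by CYP3A4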
Outline: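 Luminescent P450-Glo readout. Enzyme plus pro-luciferin substrate in manufacturer buffer (typically 100 mM KPO4); 15 min RT preincubation; 1x NADPH regenerating system, 30-45 min RT in the dark; detection reagent 30 min.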

3D7 = assay: qHTS profiling for inhibitors of Plasmodium falciparum proliferation (AID 504749); further: nearly all actives have a fitted effect of over 60% in size; further: potency means the concentration at half of the fitted maximal effect; details: P. falciparum in erythrocytes, SYBR Green DNA, 72 h; series mostly up to 12.8 µM
Outline: (§1)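 Three-day growth assay of blood-stage parasites in erythrocytes (0.3% parasitemia, 2.5% hematocrit) at 37 C, 5% CO2, quantified by SYBR Green DNA staining after overnight detergent lysis.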

C2A = assay: as above; details: P. falciparum in erythrocytes, SYBR Green DNA, 72 h; series mostly up to 12.8 µM
Outline: as §1

CP201 = assay: as above; details: P. falciparum in erythrocytes, SYBR Green DNA, 72 h; series mostly up to 12.8 µM
Outline: as §1

CP250 = assay: as above; details: P. falciparum in erythrocytes, SYBR Green DNA, 72 h; series mostly up to 12.8 µM
Outline: as §1

CP256 = assay: as above; details: P. falciparum in erythrocytes, SYBR Green DNA, 72 h; series mostly up to 12.8 µM
Outline: as §1

CP262 = assay: as above; details: P. falciparum in erythrocytes, SYBR Green DNA, 72 h; series mostly up to 12.8 µM
Outline: as §1

CP286 = assay: as above; details: P. falciparum in erythrocytes, SYBR Green DNA, 72 h; series mostly up to 12.8 µM
Outline: as §1

CP297 = assay: as above; details: P. falciparum in erythrocytes, SYBR Green DNA, 72 h; series mostly up to 12.8 µM
Outline: as §1

CP329 = assay: as above; details: P. falciparum in erythrocytes, SYBR Green DNA, 72 h; series mostly up to 12.8 µM
Outline: as §1

Dd2 = assay: as above; details: P. falciparum in erythrocytes, SYBR Green DNA, 72 h; series mostly up to 12.8 µM
Outline: as §1

ECU = assay: as above; details: P. falciparum in erythrocytes, SYBR Green DNA, 72 h; series mostly up to 12.8 µM
Outline: as §1

FAB9 = assay: as above; details: P. falciparum in erythrocytes, SYBR Green DNA, 72 h; series mostly up to 12.8 µM
Outline: as §1

HB3 = assay: as above; details: P. falciparum in erythrocytes, SYBR Green DNA, 72 h; series mostly up to 12.8 µM
Outline: as §1

JCK = assay: as above; details: P. falciparum in erythrocytes, SYBR Green DNA, 72 h; series mostly up to 12.8 µM
Outline: as §1

PAD = assay: as above; details: P. falciparum in erythrocytes, SYBR Green DNA, 72 h; series mostly up to 12.8 µM
Outline: as §1

PC15 = assay: as above; details: P. falciparum in erythrocytes, SYBR Green DNA, 72 h; series mostly up to 12.8 µM
Outline: as §1

W2 = assay: as above; details: P. falciparum in erythrocytes, SYBR Green DNA, 72 h; series mostly up to 12.8 µM
Outline: as §1

Chain of Cytochrome P450 2C9 (Homo sapiens) (P11712 whole entry, looked up): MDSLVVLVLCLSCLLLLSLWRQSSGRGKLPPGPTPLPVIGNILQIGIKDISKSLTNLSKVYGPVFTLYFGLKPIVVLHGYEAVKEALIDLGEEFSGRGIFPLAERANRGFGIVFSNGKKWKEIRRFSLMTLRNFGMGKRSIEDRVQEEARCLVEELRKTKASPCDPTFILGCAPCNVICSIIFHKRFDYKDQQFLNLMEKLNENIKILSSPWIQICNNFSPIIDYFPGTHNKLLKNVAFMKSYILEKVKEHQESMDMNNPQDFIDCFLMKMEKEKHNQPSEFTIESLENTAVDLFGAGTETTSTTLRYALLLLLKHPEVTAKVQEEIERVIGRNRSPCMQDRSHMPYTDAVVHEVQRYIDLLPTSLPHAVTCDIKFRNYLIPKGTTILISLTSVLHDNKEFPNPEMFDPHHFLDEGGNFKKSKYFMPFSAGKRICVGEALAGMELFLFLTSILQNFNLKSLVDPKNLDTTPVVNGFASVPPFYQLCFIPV
Chain of Cytochrome P450 3A4 (Homo sapiens) (P08684 whole entry, looked up): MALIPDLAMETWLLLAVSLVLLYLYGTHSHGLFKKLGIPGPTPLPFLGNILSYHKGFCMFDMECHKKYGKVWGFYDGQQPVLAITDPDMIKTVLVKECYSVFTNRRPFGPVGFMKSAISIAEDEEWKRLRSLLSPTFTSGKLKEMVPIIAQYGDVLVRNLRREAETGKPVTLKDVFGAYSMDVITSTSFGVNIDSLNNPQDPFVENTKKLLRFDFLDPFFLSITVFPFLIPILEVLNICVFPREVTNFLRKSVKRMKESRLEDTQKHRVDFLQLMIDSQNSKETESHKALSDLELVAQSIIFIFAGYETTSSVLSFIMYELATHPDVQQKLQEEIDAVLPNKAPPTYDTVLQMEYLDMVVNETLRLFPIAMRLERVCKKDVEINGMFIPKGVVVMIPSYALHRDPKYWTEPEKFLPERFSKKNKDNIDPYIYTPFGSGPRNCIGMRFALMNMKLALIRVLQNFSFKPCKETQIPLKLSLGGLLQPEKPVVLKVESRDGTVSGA
Chain of Nuclear receptor subfamily 1 group I member 3 (Homo sapiens) (Q14994 whole entry, looked up): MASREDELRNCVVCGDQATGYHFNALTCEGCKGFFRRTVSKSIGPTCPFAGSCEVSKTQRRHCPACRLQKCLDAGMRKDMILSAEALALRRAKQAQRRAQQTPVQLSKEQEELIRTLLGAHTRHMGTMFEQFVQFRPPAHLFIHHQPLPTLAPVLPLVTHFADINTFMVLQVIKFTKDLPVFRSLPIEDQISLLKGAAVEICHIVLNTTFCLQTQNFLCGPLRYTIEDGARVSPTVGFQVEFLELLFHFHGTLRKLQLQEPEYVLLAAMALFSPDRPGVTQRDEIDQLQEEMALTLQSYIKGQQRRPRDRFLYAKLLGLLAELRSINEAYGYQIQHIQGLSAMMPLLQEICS

SMILES: Cc1ccccc1-c1nc(N2CCOCC2)c2ccccc2n1
- activity change, negative = inhibition [1]: 14.3% [at 2.29 µM] (inactive)

SMILES: COc1ccccc1CNc1ncnc2ccc(-c3ccccc3OC)cc12
- Potency [1]: 794 nM (active)

SMILES: O=C(/C=C/c1ccc(O)c(O)c1)OC(Cc1ccc(O)c(O)c1)C(=O)O (configuration not stated)
- outcome [2]: inactive
- outcome [3]: inactive

SMILES: O=c1cc(-c2ccc(O)cc2)oc2cc(O[C@H]3OC(CO)C(O)C(O)C3O)cc(O)c12 (some centres not stated)
- outcome [3]: inactive

SMILES: COc1ccc2ccc(=O)oc2c1
- outcome [2]: inactive
- outcome [3]: inactive

SMILES: CN(C)CC/C=C1\c2ccccc2CSc2ccccc21
- Potency (3D7): inactive
- Potency (C2A): inactive
- Potency (CP201): inactive
- Potency (CP250): inactive
- Potency (CP256): inactive
- Potency (CP262): inactive
- Potency (CP286): inactive
- Potency (CP297): inactive
- Potency (CP329): inactive
- Potency (Dd2): 1.78 µM (active)
- Potency (ECU): inactive
- Potency (FAB9): inactive
- Potency (HB3): inactive
- Potency (JCK): inactive
- Potency (PAD): inactive
- Potency (PC15): inactive
- Potency (W2): 1.28 µM (active)

SMILES: O=c1ccc2ccc(O)cc2o1
- outcome [2]: inactive

SMILES: C[N+](C)(C)CC(O)CC(=O)O (configuration not stated)
- Potency (3D7): inactive
- Potency (C2A): inactive
- Potency (CP201): inactive
- Potency (CP250): inactive
- Potency (CP256): inactive
- Potency (CP262): inactive
- Potency (CP286): inactive
- Potency (CP297): inactive
- Potency (CP329): inactive
- Potency (Dd2): inactive
- Potency (ECU): inactive
- Potency (FAB9): inactive
- Potency (HB3): inactive
- Potency (JCK): inactive
- Potency (PAD): inactive
- Potency (PC15): inactive
- Potency (W2): inactive

SMILES: O=C(Cc1cccs1)NC1C(=O)N2C(C(=O)[O-])=C(C[n+]3ccccc3)CSC12 (configuration not stated)
- Potency (3D7): inactive
- Potency (C2A): inactive
- Potency (CP201): inactive
- Potency (CP250): inactive
- Potency (CP256): inactive
- Potency (CP262): inactive
- Potency (CP286): inactive
- Potency (CP297): inactive
- Potency (CP329): inactive
- Potency (Dd2): inactive
- Potency (ECU): inactive
- Potency (FAB9): inactive
- Potency (HB3): inactive
- Potency (JCK): inactive
- Potency (PAD): inactive
- Potency (PC15): inactive
- Potency (W2): inactive

SMILES: CC(C)N1CCN(c2ccc(OC[C@@H]3CO[C@@](Cn4cncn4)(c4ccc(Cl)cc4Cl)O3)cc2)CC1
- Potency (3D7): inactive
- Potency (C2A): inactive
- Potency (CP201): inactive
- Potency (CP250): inactive
- Potency (CP256): inactive
- Potency (CP262): inactive
- Potency (CP286): inactive
- Potency (CP297): inactive
- Potency (CP329): inactive
- Potency (Dd2): inactive
- Potency (ECU): inactive
- Potency (FAB9): inactive
- Potency (HB3): inactive
- Potency (JCK): inactive
- Potency (PAD): inactive
- Potency (PC15): inactive
- Potency (W2): inactive

SMILES: C=C[C@](C)(O)CCC=C(C)C
- outcome [2]: inactive

SMILES: NC(Cc1c[nH]c2ccccc12)C(=O)O (configuration not stated)
- outcome [3]: inactive

SMILES: C=C(C)[C@H]1CC=C(C)C(=O)C1
- outcome [2]: inactive
- outcome [3]: inactive

SMILES: C[C@@H]1CCC[C@H](C)N1NC(=O)c1ccc(Cl)c(S(N)(=O)=O)c1
- Potency (3D7): inactive
- Potency (C2A): inactive
- Potency (CP201): inactive
- Potency (CP250): inactive
- Potency (CP256): inactive
- Potency (CP262): inactive
- Potency (CP286): inactive
- Potency (CP297): inactive
- Potency (CP329): inactive
- Potency (Dd2): inactive
- Potency (ECU): inactive
- Potency (FAB9): inactive
- Potency (HB3): inactive
- Potency (JCK): inactive
- Potency (PAD): inactive
- Potency (PC15): inactive
- Potency (W2): inactive

SMILES: CN1[C@@H]2CC[C@H]1CC(OC(=O)[C@@H](O)c1ccccc1)C2 (some centres not stated)
- Potency (3D7): inactive
- Potency (C2A): inactive
- Potency (CP201): inactive
- Potency (CP250): inactive
- Potency (CP256): inactive
- Potency (CP262): inactive
- Potency (CP286): inactive
- Potency (CP297): inactive
- Potency (CP329): inactive
- Potency (Dd2): inactive
- Potency (ECU): inactive
- Potency (FAB9): inactive
- Potency (HB3): inactive
- Potency (JCK): inactive
- Potency (PAD): inactive
- Potency (PC15): inactive
- Potency (W2): inactive

SMILES: COc1ccc2[nH]cc(CCNc3ncnc4ccc(-c5ccc(C(=O)N(C)C)cc5)cc34)c2c1
- Potency [1]: 251 nM (active)

SMILES: Cc1cccc(CNc2ccnc(-c3ccccc3CN(C)C)n2)c1
- activity change, negative = inhibition [1]: 13.9% [at 2.29 µM] (inactive)

SMILES: O=C(c1cc(C(F)(F)F)cc(C(F)(F)F)c1)N1CCC2(CC1)CCN(c1ncccn1)CC2
- Potency [1]: inactive
